Columns and labels:
Assay in all cases: PBM binding z-score (relative to random genomic background probes); higher = stronger binding; sequences stand for … in GC…GCGATTGACAGCGTAGAATGAAGG
[1] = test system: RARb homodimer (NR concentration 270 nM)
Procedure, shortened: (§1)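 The probes on custom Agilent 4×180K protein-binding microarrays were double-stranded, with 34-nt variable regions bearing direct-repeat seeds, single-nucleotide variants, half-site ablations and random human genomic background sequences. Incubation lasted 1 h with ligand-free nuclear receptor dimers in PBS pH 7.4, 2% milk, 0.02% Triton X-100, 1 mM DTT, 0.2 mg/mL BSA and 0.4 mg/ml salmon testes DNA. Antibodies against each partner (one per run) detected bound dimers, and fluorescence scans were regression-normalized. Binding z-scores take the random background probes as reference.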

[2] = test system: RARg:RXRa (NR concentration 270 nM, RXRa partner concentration 90 nM)
Procedure, shortened: as §1

[3] = test system: RARg homodimer (NR concentration 270 nM)
Procedure, shortened: as §1

[4] = test system: RXRa DBDmut IVT, anti-RXR (DBD mutation: RXRa K156A/R161A, NR concentration 90 nM)
Procedure, shortened: as §1

[5] = test system: RXRa homodimer (NR concentration 180 nM)
Procedure, shortened: as §1

[6] = test system: THRa:RXRa (NR concentration 90 nM, RXRa partner concentration 90 nM)
Procedure, shortened: as §1

[7] = test system: THRa homodimer (NR concentration 90 nM)
Procedure, shortened: as §1

[8] = test system: VDR:RXRa (NR concentration 270 nM, RXRa partner concentration 90 nM)
Procedure, shortened: as §1

[9] = test system: VDR homodimer (NR concentration 270 nM)
Procedure, shortened: as §1

**Q.** For CCTAGCAGCCCAATCTGGGTCACTCAAGGCTTGA, which PBM binding z-score [1] is on record?
**A.** 1.77

**Q.** What about the PBM binding z-score [2] of the same sequence?
**A.** 0.615

**Q.** And the PBM binding z-score [3]?
**A.** 0.301

**Q.** And the PBM binding z-score [4]?
**A.** -0.241

**Q.** And the PBM binding z-score [5]?
**A.** 0.56

**Q.** What about the PBM binding z-score [6] of the same sequence?
**A.** 2.28

**Q.** What about the PBM binding z-score [7] of the same sequence?
**A.** 0.424

**Q.** And the PBM binding z-score [8]?
**A.** 0.11

**Q.** And the PBM binding z-score [9]?
**A.** -0.324

**Q.** For ACTACAGGGTCACTAGGCCAGAGTAGGTACGAAT, which PBM binding z-score [1] is on record?
**A.** 3.08

**Q.** What about the PBM binding z-score [2] of the same sequence?
**A.** 4.68

**Q.** And the PBM binding z-score [3]?
**A.** 4.59

**Q.** And the PBM binding z-score [4]?
**A.** 2.54

**Q.** And the PBM binding z-score [5]?
**A.** 4.84

**Q.** And the PBM binding z-score [6]?
**A.** 3.33

**Q.** What about the PBM binding z-score [7] of the same sequence?
**A.** 0.948

**Q.** What about the PBM binding z-score [8] of the same sequence?
**A.** 3.76

**Q.** And the PBM binding z-score [9]?
**A.** 1.82

**Q.** For CGTCAAAGTTCAACTAAGGGAACGTAAAGCACGC, which PBM binding z-score [1] is on record?
**A.** 3.93

**Q.** And the PBM binding z-score [2]?
**A.** 5.85

**Q.** What about the PBM binding z-score [3] of the same sequence?
**A.** 6.56

**Q.** And the PBM binding z-score [4]?
**A.** 4.65

**Q.** What about the PBM binding z-score [5] of the same sequence?
**A.** 5.21

**Q.** And the PBM binding z-score [6]?
**A.** 4.49

**Q.** And the PBM binding z-score [7]?
**A.** 0.0368

**Q.** What about the PBM binding z-score [8] of the same sequence?
**A.** 4.35

**Q.** What about the PBM binding z-score [9] of the same sequence?
**A.** 3.51

**Q.** Which PBM binding z-score [1] does the source give for GCTTACGGGACAAAGGTTATAGCATGAATAGAAT here?
**A.** 1.47

**Q.** And the PBM binding z-score [2]?
**A.** 2.52

**Q.** What about the PBM binding z-score [3] of the same sequence?
**A.** 1.27

**Q.** What about the PBM binding z-score [4] of the same sequence?
**A.** 0.777

**Q.** And the PBM binding z-score [5]?
**A.** 2.36

**Q.** And the PBM binding z-score [6]?
**A.** 1.55

**Q.** And the PBM binding z-score [7]?
**A.** -0.159

**Q.** And the PBM binding z-score [8]?
**A.** 1.24

**Q.** What about the PBM binding z-score [9] of the same sequence?
**A.** 0.681

**Q.** What does the source list for TCTGCTAGGCCAGTTGGTCAGCTAACGAGCTGCC?
**A.** PBM binding z-score [1]: -0.0493; PBM binding z-score [2]: -0.411; PBM binding z-score [3]: -0.212; PBM binding z-score [4]: -0.198; PBM binding z-score [5]: -0.79; PBM binding z-score [6]: -0.845; PBM binding z-score [7]: -1.4; PBM binding z-score [8]: -0.797; PBM binding z-score [9]: -1.5

**Q.** Which PBM binding z-score [1] does the source give for ACTAGCAGGCCAAGGGTCACACAAGATTAGTCCG here?
**A.** 4.06

**Q.** What about the PBM binding z-score [2] of the same sequence?
**A.** 4.6

**Q.** And the PBM binding z-score [3]?
**A.** 4.2

**Q.** What about the PBM binding z-score [4] of the same sequence?
**A.** 0.3

**Q.** And the PBM binding z-score [5]?
**A.** 4.68

**Q.** What about the PBM binding z-score [6] of the same sequence?
**A.** 3.16

**Q.** What about the PBM binding z-score [7] of the same sequence?
**A.** 0.442

**Q.** And the PBM binding z-score [8]?
**A.** 3.53

**Q.** What about the PBM binding z-score [9] of the same sequence?
**A.** 1.42

**Q.** For TCTTGTAGATCAAAGGTTACGAAAGCCGAAGCCT, which PBM binding z-score [1] is on record?
**A.** 1.9

**Q.** And the PBM binding z-score [2]?
**A.** 2.29

**Q.** And the PBM binding z-score [3]?
**A.** 1.06

**Q.** And the PBM binding z-score [4]?
**A.** 0.663

**Q.** What about the PBM binding z-score [5] of the same sequence?
**A.** 3.64

**Q.** What about the PBM binding z-score [6] of the same sequence?
**A.** 1.66

**Q.** And the PBM binding z-score [7]?
**A.** -0.301

**Q.** And the PBM binding z-score [8]?
**A.** 1.6

**Q.** And the PBM binding z-score [9]?
**A.** -0.125

**Q.** How did the PBM binding z-score [1] turn out when TCTGCTAAGTCAGTTGGTCAGCTAACGAGCTGCC was run?
**A.** -0.3

**Q.** And the PBM binding z-score [2]?
**A.** -0.611

**Q.** And the PBM binding z-score [3]?
**A.** -0.521

**Q.** And the PBM binding z-score [4]?
**A.** -0.0698

**Q.** What about the PBM binding z-score [5] of the same sequence?
**A.** -0.61

**Q.** And the PBM binding z-score [6]?
**A.** -0.628

**Q.** And the PBM binding z-score [7]?
**A.** -0.977

**Q.** What about the PBM binding z-score [8] of the same sequence?
**A.** -0.514

**Q.** And the PBM binding z-score [9]?
**A.** -0.941

**Q.** TCTTGTAGATCAGTAGAGGTTAAGAAAGTGCGCT was tested. Which PBM binding z-score [1] did it give?
**A.** 1.26

**Q.** What about the PBM binding z-score [2] of the same sequence?
**A.** 0.475

**Q.** What about the PBM binding z-score [3] of the same sequence?
**A.** 0.344

**Q.** And the PBM binding z-score [4]?
**A.** 0.802

**Q.** And the PBM binding z-score [5]?
**A.** 1.24

**Q.** What about the PBM binding z-score [6] of the same sequence?
**A.** 1.88

**Q.** What about the PBM binding z-score [7] of the same sequence?
**A.** -0.288

**Q.** What about the PBM binding z-score [8] of the same sequence?
**A.** 1.51

**Q.** And the PBM binding z-score [9]?
**A.** 0.245

**Q.** What does the source list for TCGAGTAAGTTACCAATGGGGCATTCAGCTTTCT?
**A.** PBM binding z-score [1]: -0.474; PBM binding z-score [2]: -0.261; PBM binding z-score [3]: -0.771; PBM binding z-score [4]: 0.494; PBM binding z-score [5]: -0.0395; PBM binding z-score [6]: -0.445; PBM binding z-score [7]: -0.524; PBM binding z-score [8]: 0.0279; PBM binding z-score [9]: -0.319

**Q.** For CCTAGTTGGTGAGGAGGTCACACACCGGATATGA, which PBM binding z-score [1] is on record?
**A.** 3.83

**Q.** And the PBM binding z-score [2]?
**A.** 4.09

**Q.** What about the PBM binding z-score [3] of the same sequence?
**A.** 3.23

**Q.** What about the PBM binding z-score [4] of the same sequence?
**A.** 0.474

**Q.** What about the PBM binding z-score [5] of the same sequence?
**A.** 3.91

**Q.** What about the PBM binding z-score [6] of the same sequence?
**A.** 3.34

**Q.** And the PBM binding z-score [7]?
**A.** 2.03

**Q.** What about the PBM binding z-score [8] of the same sequence?
**A.** 3.46

**Q.** What about the PBM binding z-score [9] of the same sequence?
**A.** 2.53

**Q.** Which results are given for ATATGTAGGTTATCGGGGCATTCAGTTTGCGCAT?
**A.** PBM binding z-score [1]: 1.53; PBM binding z-score [2]: 1.3; PBM binding z-score [3]: 1.24; PBM binding z-score [4]: 1.35; PBM binding z-score [5]: 1.25; PBM binding z-score [6]: 1.49; PBM binding z-score [7]: 1.4; PBM binding z-score [8]: 2.27; PBM binding z-score [9]: 2.14

**Q.** How did the PBM binding z-score [1] turn out when GGAACGAGGGCAACTTGATAGCAGAGTTTGATGG was run?
**A.** 1.42

**Q.** What about the PBM binding z-score [2] of the same sequence?
**A.** 1.7

**Q.** What about the PBM binding z-score [3] of the same sequence?
**A.** 2.17

**Q.** And the PBM binding z-score [4]?
**A.** 2.2

**Q.** And the PBM binding z-score [5]?
**A.** 1.13

**Q.** What about the PBM binding z-score [6] of the same sequence?
**A.** 1.26

**Q.** What about the PBM binding z-score [7] of the same sequence?
**A.** 0.0506

**Q.** What about the PBM binding z-score [8] of the same sequence?
**A.** 0.718

**Q.** What about the PBM binding z-score [9] of the same sequence?
**A.** 1.35

**Q.** How did the PBM binding z-score [1] turn out when ACTATCAGGCCAAGTTTGGGTCACTCAAACAAAG was run?
**A.** 2.56

**Q.** And the PBM binding z-score [2]?
**A.** 2.71

**Q.** What about the PBM binding z-score [3] of the same sequence?
**A.** 2.11

**Q.** And the PBM binding z-score [4]?
**A.** 0.348

**Q.** What about the PBM binding z-score [5] of the same sequence?
**A.** 0.935

**Q.** What about the PBM binding z-score [6] of the same sequence?
**A.** 2.93

**Q.** And the PBM binding z-score [7]?
**A.** 1.81

**Q.** What about the PBM binding z-score [9] of the same sequence?
**A.** 0.829

**Q.** Which PBM binding z-score [1] does the source give for TCATATAGGTAAAGGTAAAAGTCGAACGATATGA here?
**A.** 0.156

**Q.** What about the PBM binding z-score [2] of the same sequence?
**A.** 0.701

**Q.** And the PBM binding z-score [3]?
**A.** 0.679

**Q.** And the PBM binding z-score [4]?
**A.** 0.705

**Q.** What about the PBM binding z-score [5] of the same sequence?
**A.** 1.11

**Q.** And the PBM binding z-score [6]?
**A.** 0.531

**Q.** And the PBM binding z-score [7]?
**A.** -0.456

**Q.** And the PBM binding z-score [9]?
**A.** -0.0631
